FLuc modulator – counter-screen for miR-21 project: firefly luciferase inhibitors or activators | 6.9% of 360,000 active | purified FLuc, Km substrates, luminescence inhibition | P08659 | Potency, µM (series often up to 57.5 µM), inactives show top-dose activity change, negative = inhibition, actives largely listed as inhibitors;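 also: plate controls were vehicle for no effect and reference inhibitor for full effect; nearly all actives have a fitted effect of over 55% in size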
Target sequence (P08659 whole entry, looked up): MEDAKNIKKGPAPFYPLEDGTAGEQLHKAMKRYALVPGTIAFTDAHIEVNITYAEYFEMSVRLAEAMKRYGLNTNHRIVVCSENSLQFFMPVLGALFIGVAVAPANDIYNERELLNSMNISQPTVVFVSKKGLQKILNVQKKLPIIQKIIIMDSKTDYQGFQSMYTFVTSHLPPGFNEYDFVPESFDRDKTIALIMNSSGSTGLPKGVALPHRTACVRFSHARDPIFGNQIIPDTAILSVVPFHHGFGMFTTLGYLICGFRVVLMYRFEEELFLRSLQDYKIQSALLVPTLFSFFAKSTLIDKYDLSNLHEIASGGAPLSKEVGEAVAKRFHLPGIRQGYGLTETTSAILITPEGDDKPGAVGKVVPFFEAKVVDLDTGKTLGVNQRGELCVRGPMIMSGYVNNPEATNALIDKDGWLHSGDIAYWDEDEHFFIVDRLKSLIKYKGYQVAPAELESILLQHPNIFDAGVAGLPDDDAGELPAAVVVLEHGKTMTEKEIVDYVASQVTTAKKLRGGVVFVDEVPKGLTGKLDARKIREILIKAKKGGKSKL
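Purified P. pyralis luciferase, 10 nM final, with Km-level 10 uM D-luciferin and 10 uM ATP in 50 mM Tris acetate pH 7.5, 10 mM Mg acetate, 0.01% Tween-20, 0.05% BSA; 6-point qHTS titration about 60 µM downward; luminescence read.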
ELG1 genotoxic – induces genotoxicity in HEK293T cells with luciferase-tagged ELG1 | Potency, µM (doses to about 46 µM), without a hit: at the highest dose activity change, positive = activation, usual class: activators | 1.3% of 330,000 active | HEK293T ELG1-luciferase reporter, luminescence, 16 h; also: % of control where 0% means no effect; nearly all actives have a fitted effect of over 60% in size
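Quantitative HTS format in 1536-well plates. HEK293T ELG1-luciferase reporter cells receive test compound and are incubated 16 hr at 37 °C, 5% CO2; ONE-Glo added, 30 min room temperature, then luminescence read.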
Rab9 prom act – activates the Rab9 promoter; Huh7 Rab9 promoter-luciferase reporter, luminescence, 24 h; Potency, µM (highest dose often 9.22 µM), for inactives: at the highest dose activation, negative = inhibition, actives largely listed as activators; 2.8% of 320,000 active; AID 485297; also: % of control where 0% means no effect; nearly all actives have a fitted effect of over 60% in size
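Huh7 reporter line, Rab9 promoter upstream of luciferase. Compound exposure 24 h at 37 °C in reduced-serum medium with 10% FBS. Read-out: luminescence.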
NPC1 prom act – activates the NPC1 promoter; Huh7 NPC1 promoter luciferase reporter, 24 h; AID 485313; 2.4% of 320,000 active; Potency, µM (top dose mostly 9.22 µM), for the others: top-dose activation, hits mostly activators; also: % of control where 0% means no effect; nearly all actives have a fitted effect of over 60% in size
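Luminescence read-out of NPC1 promoter-driven luciferase in stably transfected Huh7 cells; compounds delivered in DMSO and left 24 h at 37C, 5% CO2, qHTS titration format.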
SMN2 splice up – SMN2 splice variant enhancement | HEK293 SMN2-luciferase splicing reporter, luminescence, 30-36 h | Potency, µM (series often up to 46.1 µM), without a hit: at the highest dose activity change, positive = activation, actives largely listed as activators | 2.8% of 210,000 active; also: % of control where 0% means no effect; nearly all actives have a fitted effect of over 55% in size
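HEK293 cells carry an SMN2 […]–luciferase reporter in which exon 7 inclusion puts luciferase in frame. Cells were plated 10-12 h before compound addition, then incubated 30-36 h at 37C. ONE-Glo luminescence was read; sodium butyrate at 4.5 mM final served as control.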
ELG1 DNA repair – blocks ELG1-dependent DNA repair in HEK293T cells | 2.3% of 330,000 active | HEK293T ELG1-luciferase reporter, luminescence, 16 h; DNA damage induced by 5-fluorouridine | AID 504467 | Potency, µM (titrated, usually from 46.1 µM), for inactives: at the top dose activity change, negative = inhibition, actives largely listed as inhibitors; also: % is scaled to controls: 0 for no effect and ±100 for the full control effect; nearly all actives have a fitted effect of over 55% in size
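Reporter activity after DNA damage by 5-fluorouridine is monitored. Compound-treated cells incubate 16 hr at 37 °C, then ONE-Glo is added for 30 min before luminescence reading.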
Starred values were filed as active, the others as inactive; ? = inconclusive; / = not tested or not shown; [ ] = dose if it differs, or a comment. The list is not random: actives were taken first. Their share in the collection is about 9.2%. Calls follow the shape of the dose curve; as a rule, active = well fitted curve in the direction sought with a large enough effect; inconclusive = small, poorly fitted or top-dose-only effect, or another doubt; inactive = no such curve, though single readings can be large; an effect the other way counts as inactive or inconclusive. Potency is read from the fitted curve at half-maximal effect.

SMILES	FLuc modulator	ELG1 genotoxic	Rab9 prom act	NPC1 prom act	SMN2 splice up	ELG1 DNA repair
O=C(CN1C(=O)c2cccc([N+](=O)[O-])c2C1=O)OCC(=O)N1CCCCC1	8.49µM*	-2.7%	21.2%	8.2%	/	?
Cn1cccc1C(=O)OCc1cc(Cl)cc2c1OCOC2	13.5µM*	?	?	?	7.4%	?
O=C(Cc1sc(Nc2ccccc2)nc1-c1ccccc1)NCc1ccccn1	19µM*	?	?	?	12.6µM*	?
CNC(=O)c1[nH]cnc1C(=O)Nc1ccccn1	?	5.6%	-0.3%	2.6%	22.8%	?
CC1CCCCC12NC(=O)N(CC(=O)Nc1ccc3[nH]c(=O)[nH]c3c1)C2=O (centres undefined)	2.6%	-2.3%	-3.9%	-2.6%	/	?
O=C(Nc1ccc(S(=O)(=O)Nc2ncccn2)cc1)C12CC3CC(CC(Cl)(C3)C1)C2	/	-1.1%	/	/	/	1.8%
C=CCn1c(C)cc(C2=NNC(=Nc3ccc(C)cc3)SC2)c1C	?	6.4%	?	?	21.3%	?
CC1=C(CO)C(=O)OC([C@@H](C)C2CC[C@H]3C4C[C@H]5O[C@]56[C@@H](O)C=CC(=O)[C@]6(C)C4CC[C@]23C)C1 (some centres undefined)	-4.1%	-21.8%	-41.2%	-51.7%	/	9.2µM*
COC(=O)/C=C1\NCCNC1=O	-1.5%	1.6%	1.0%	-2.0%	/	1.8%
COc1ccc(OCc2nc(-c3ccc(OC)c(OC)c3)no2)cc1	-15.7%	/	/	/	-14.3%	/
NS(=O)(=O)c1ccc(NC(=O)COC(=O)CCC2CCCCC2)cc1	-0.8%	1.4%	2.8%	0.5%	-0.6%	20.8%
COC(=O)CNC(=O)[C@@]1(Cc2ccccc2)C=C[C@@H](C)N1C(=O)c1ccccc1	/	/	/	/	12.6µM*	/
CC1CCN(C(=O)c2ccc(-c3ccccc3Cl)o2)CC1	2.13µM*	?	0.316µM*	0.891µM*	/	?
COC(=O)[C@@]1(Cc2ccccc2)[C@H]2c3cc(C(=O)N4CCCC4)n(CC4CC4)c3C[C@H]2CN1C(=O)c1ccccc1	/	/	/	/	-12.5%	/
CCN1CCN(Cc2ccccc2NC(=O)Nc2ccc(C)cc2)CC1	23.9µM*	10.3µM*	3.98µM*	?	?	?
CC(=O)c1ccc(NC(=O)CSc2nc(N)c3cc4c(nc3n2)CCCC4)cc1	1.35µM*	16.1%	?	?	25.1µM*	-21.7%
COc1cccc(C(=O)Nc2cccc(NC(=O)c3ccc(Cl)cc3Cl)c2)c1	7.57µM*	/	/	/	-8.5%	/
CCCn1cnc2cc(NCc3cccs3)ccc21	19µM*	?	?	?	/	?
COc1ccc(C(=O)Nc2nccs2)cc1OC	?	?	?	27.3%	7.08µM*	?
O=C(NCCc1ccccc1)c1cccc([N+](=O)[O-])c1	?	?	29.6%	25.1%	11.2µM*	?
COCCNC(=O)/C(C#N)=C/c1ccc2c(c1)OCO2	?	12.9%	17.3%	3.4%	/	?
Cc1ccc(C(=O)Nc2ccc(-n3c(C)nc4ccccc4c3=O)cc2)cc1[N+](=O)[O-]	0.2%	/	/	/	/	/
Cc1ccc(C)c(N2CCN(C(=O)CCC(=O)Nc3ccc4nc(N5CCCCC5)cc(C)c4c3)CC2)c1	?	/	/	/	9.9%	/
COc1ccc(OC)c(NC(=O)c2cc3c(=O)n4ccccc4nc3n2C)c1	3.1%	10.4%	0.4%	-8.0%	-14.5%	-7.1%
CCc1ccc(C2=C(C)C(N3CCC(C(=O)Nc4ccc(F)cc4)CC3)=NS2(=O)=O)cc1	0.2%	/	/	/	/	/
SMILES	FLuc modulator	ELG1 genotoxic	Rab9 prom act	NPC1 prom act	SMN2 splice up	ELG1 DNA repair
COc1ccccc1C(=O)NC(=O)COC(=O)c1ccc([N+](=O)[O-])cc1	2.3%	-4.6%	-2.5%	6.2%	/	13.8%
C=CCn1c(SCC(=O)O)nnc1-c1ccc(C(C)(C)C)cc1	16.9µM*	-1.6%	5.0%	-4.2%	-2.3%	0.1%
Cc1cc(C)n(CC(C)NC(=O)c2cc(COc3ccc(F)c(F)c3)on2)n1 (centres undefined)	?	13.5%	25.6%	?	/	?
Cc1ccc(C)c(N2CCN(C(=O)Cn3cnc4sc(C)c(S(=O)(=O)N5CCN(c6ncccn6)CC5)c4c3=O)CC2)c1	11.2%	/	/	/	8.5%	/
CC(=O)N1CCCc2cc(S(=O)(=O)N3CCC(C(=O)NCc4ccccc4)CC3)ccc21	-2.1%	/	/	/	/	/
COC(=O)c1c(C)[nH]c(-c2csc(N)n2)c1C	?	?	2.7%	-5.2%	?	-0.5%
Cc1ccccc1N(CC(=O)Nc1ccccc1C(=O)NCc1ccco1)S(=O)(=O)c1ccccc1	3.7%	-8.3%	-4.6%	-2.0%	-20.6%	?
O=C(N/N=C/c1ccccn1)c1cc(-c2ccccc2)nc2ccccc12	13.5µM*	?	1.3%	-3.3%	/	24.6%
CN(C)C(=O)c1c(NC(=O)c2ccccc2)sc2c1CCC2	-3.8%	2.4%	-1.2%	7.7%	/	-0.9%
COc1ccccc1N1CCN(/N=C/c2ccc(Cl)c([N+](=O)[O-])c2)CC1	15.1µM*	?	24.4%	28.2%	/	?
CC(C)[C@H](NS(=O)(=O)c1ccccc1)C(=O)OCC(=O)Nc1cccc(S(N)(=O)=O)c1	/	-0.2%	/	/	/	3.9%
Cc1ccc(C(=O)Nc2ccc3c(c2)OCO3)o1	10.7µM*	14.6µM*	28.1%[1.84 µM]	2.82µM*	11.2µM*	?
COc1ccc(-n2ncc3c(NCC(C)C)ncnc32)cc1	1.07µM*	?	0.355µM*	0.398µM*	2µM*	?
CN(C)c1ccc(C(=O)/C=C/c2cccnc2)cc1	3.01µM*	14.7%	?	?	/	?
Cc1ccnc(N2CCN(C(=O)CSc3nc4ccccc4nc3N3CCC(C)CC3)CC2)c1	-7.5%	-4.2%	2.6%	-1.6%	-20.4%	20.6µM*
Cc1cc(C(=O)CSc2nc(N)cc(N)n2)c(C)n1CC1CCCO1 (centres undefined)	/	-1.8%	/	/	/	0.0%
O=C(OCC(=O)N1N=C(c2ccc(Cl)cc2)CC1c1ccco1)c1cncc(Br)c1 (centres undefined)	/	6.6%	/	/	/	8.7%
O=C(N/N=C/c1ccc([N+](=O)[O-])s1)c1cccc(Br)c1	-6.4%	-0.9%	-19.7%	-13.4%	-89.9%	10.3µM*

Compound activity: PubChem, National Center for Advancing Translational Sciences (NCATS)
